Results from PubChem BioAssay AID588348 (Broad Institute, 2011).
Out of some 1,300 compounds screened, fewer than 10 were called active.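 How the source made its calls: active means fitted half-maximal dose AC50 no more than ten times the top valid tested dose, with luminescence dropping as dose rises; inconclusive means poor fit, or flat fit with 30 to 70% inhibition; inactive means the rest, signal increases included.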 A selection follows.

Experiment: ADP-Glo luciferase interference without Dyrk1A, dose response, artefact control for Dyrk1A inhibitor project, biochemical, luminescence, cherry-pick, set 02 (AID 588348)
Conditions: ADP-Glo luciferase artifact assay, no Dyrk1A; series mostly up to 12 µM

SMILES | outcome
COc1c(O)cc2oc(-c3ccc(O)c(O)c3)cc(=O)c2c1O | inactive
CCN(CC)c1ccc(NC(=O)CCc2nnc3ccc(N4CCCCC4)nn23)c(C)c1 | inactive
CCOC(=O)Cn1c(-c2cccnc2Cl)nc2ccccc21 | inactive
Cc1cc(/C=N/Nc2ccc([N+](=O)[O-])cn2)c(C)n1-c1cccc(C(=O)O)c1 | inactive
Cc1noc(C)c1-c1ccc2ncnc(NC(C)c3ccco3)c2c1 (configuration not stated) | inactive
COc1ccc2c(Cl)c(C(=O)NCc3ccco3)sc2c1 | inactive
Cc1cccc(-c2nc(Nc3ccc(O)cc3)c3ccccc3n2)c1 | inactive
Oc1ccc(-c2nc3ccccc3nc2-c2ccc(O)cc2O)c(O)c1 | inactive
Oc1ccc(-c2[nH]ncc2-c2nc3ccccc3s2)c(O)c1 | inactive
NC(=S)c1ccc(C(N)=S)o1 | inactive
Nc1nonc1-n1nnc(C(=O)N/N=C\c2ccncc2)c1CN1CCCCC1 | inactive
C=C(C)Cn1c(N2CCN(CC)CC2)nc2c1c(=O)[nH]c(=O)n2C | inactive
Nc1nc(SCc2ccc([N+](=O)[O-])cc2)c2ncn(C3OC(CO)C(O)C3O)c2n1 (configuration not stated) | inactive
Nc1nc(NCCCN2CCOCC2)nc(Nc2ccccc2)c1[N+](=O)[O-] | inactive
Cc1ccc(/C=C(\C#N)C(=O)Nc2cccc3ncccc23)o1 | inactive
CC(=O)Oc1ccc2c(c1)C(=O)c1ccccc1C2=O | inactive
CCc1cc2c(NC3CCCC3)ncnc2s1 | inactive
COc1ccc(S(=O)(=O)N(C)C[C@H]2Oc3ccc(NS(=O)(=O)c4cccs4)cc3CC(=O)N([C@H](C)CO)C[C@H]2C)cc1 | inactive
COc1ccc2oc(N)c(C=O)c(=O)c2c1 | inactive

SMILES | outcome
COc1ccc2[nH]c(C)c(CCN(Cc3cccs3)C(=S)Nc3ccccc3OC)c2c1 | inactive
NS(=O)(=O)c1ccc(-c2ccc(/C=C3\SC(=O)NC3=O)o2)cc1 | inactive
O=C(NC(Nc1nc2ccc([N+](=O)[O-])cc2s1)(C(F)(F)F)C(F)(F)F)c1ccccc1 | inactive
O=C1/C(=C/c2ccc3c(c2)OCO3)Oc2cc(OCC(=O)N3CC(O)C[C@H]3C(=O)O)ccc21 (some centres not stated) | inactive
CCOc1cc(/C=C2\SC(N3CCCCC3)=NC2=O)ccc1O | inactive
CCc1n[nH]c(=S)n1/N=C/c1c[nH]c2ccc(Br)cc12 | inactive
CC(=O)C1C(c2ccc(Cl)cc2)NC(=O)NC1(O)C(F)(F)F (configuration not stated) | inactive
CC(=O)Nc1cccc(-c2cnc3ccccc3n2)c1 | inactive
Oc1ccc(-c2csc(Nc3cccnc3)n2)cc1 | inactive
CCOCCCNC(=O)C(NC(=O)c1ccc(=O)[nH]c1)c1ccc(Cl)cc1 (configuration not stated) | inactive
CN1c2ccc(C=O)c3c(C=O)ccc(c23)N(C)C1(C)C | inactive
O=C1N=C(N2CCc3ccccc3C2)S/C1=C\c1ccc(O)cc1 | inactive
O=C(NCCc1ccccc1)C1CCN(S(=O)(=O)c2ccc(Br)s2)CC1 | inactive
CCn1c(NC(=O)c2ccccc2)c(-c2cccs2)c(=O)c2ccccc21 | inactive
COc1cccc(C(=O)NNC(=O)/C=C/c2ccccc2)c1 | inactive
C[C@@H]1O[C@@H](OC[C@H]2O[C@@H](Oc3c(-c4ccc(O)cc4)oc4cc(O)cc(O)c4c3=O)[C@H](O)[C@@H](O)[C@@H]2O)[C@H](O)[C@H](O)[C@H]1O | inactive
Cc1noc(NS(=O)(=O)c2ccc(NC(=O)c3oc4ccc(F)cc4c3C)cc2)c1C | inactive
COc1cc(O)c2c(=O)c3c(O)c(O)ccc3oc2c1OC | inactive
